Experimental findings from paper PMC12136788 are described below.

Over roughly 24,000 sequences, “enrichment r” has its median near 0.99; the highest 2% begin near 3.7. The list is a sample of the results.

To fix the notation:
T1: UNK ZnF1-3 (human, UniProt Q9C0B0 31-174)
T1 sequence: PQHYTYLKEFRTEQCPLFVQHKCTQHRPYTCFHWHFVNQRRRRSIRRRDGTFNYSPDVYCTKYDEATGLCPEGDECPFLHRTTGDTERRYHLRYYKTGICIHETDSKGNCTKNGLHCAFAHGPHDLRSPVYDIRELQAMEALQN

B1: chr14:63761926:63761927:+_ENSMUSG00000021939_ENSMUST00000006235|mus_mus|FALSE|FALSE (ssRNA)
RNA: GGGAGUUCUACAGUCCGACGAUCCUGCCAAUGUCAAGCAGAGGGAGAAUUGGUUUAUUGGCACAGACAUUCCUUGUUAAACUACAGGGUUAAGUGGUAACUACAACAAAAAGCAAGUUUUUUUUUCCAGACUAGUUUCAUUGUCAACAGAGGAUUGAGCAUCA
B2: chr1:23381596:23381597:+_ENSG00000004487_ENST00000356634|hu_hu|motif|central (ssRNA)
RNA: GGGAGUUCUACAGUCCGACGAUCAGUUGGUAGGGGUUUUAUCCUCUUAUAGAUGCCGAAGUUGAUAAGACCAUGACGCUCGGAAUAACUGUGAACUCGGUGGACAAGCACAGUAUCACUGUUAUAAGGUGCUUCUAAUUGUUGCAACAGAGGAUUGAGCAUCA
B3: chr1:220276048:220276049:+_ENSG00000067704_ENST00000302637|hu_hu|hu_hu_hu_mus_True|18_88 (ssRNA)
RNA: GGGAGUUCUACAGUCCGACGAUCGCAAAUUGCCUGGUUGGCGGGAAUCGUCCAAGGCUGGGUGGUCCAAACUAAAACGCUAACAGGGGAUGAGGCAUCUGUAAGAGACUCCAACUUUGGAGAAGGCCUCAGGAGGGGGAAUCUCAACAGAGGAUUGAGCAUCA
B4: chr11:111909998:111909999:+_ENSG00000150768_ENST00000533297|hu_hu|FALSE|FALSE (ssRNA)
RNA: GGGAGUUCUACAGUCCGACGAUCACCCUUCCCUUUGGUCCAGCAGGAGUAGCUGGGCAGGGUGCUGAAGGUGUAGGAGCUAAAGGCUGGGGAGUUGGAGGAACAGCGGCCACCGGGGGUGGGGUAGGUGGUGGCACUUGUGGUCAACAGAGGAUUGAGCAUCA
B5: 91020203_91021877_1494_CDS_ENSMUSG00000030091_ENSMUST00000032179|mouse|control|control (ssRNA)
RNA: GGGAGUUCUACAGUCCGACGAUCCAUGACCCCCUUGACGGUGACUGUGGCAACCAUGGAGCUUGACGAAGACCAGCUGAAGUUCCCACUGCCCCCAUGGGCCUUUAUGGUAUACUGAUAGGCGCCUGUCUUUGGUUGCCAUGGCAACAGAGGAUUGAGCAUCA
B6: chr7:7679991:7679992:-_ENSG00000106399_ENST00000396682|hu_hu|hu_hu_hu_mus_False|88_98 (ssRNA)
RNA: GGGAGUUCUACAGUCCGACGAUCUGGGAUGAAUCUUUUCCAGCCUCCCUACGAAGCACACGGGCCGGUCGAUAUACUGUGGUAACAUGCUGGCGUUGACGCGCGCUUUGGGGAGCUGCAUUAUGUCCUCCAUGAUUCUGCCGCCAACAGAGGAUUGAGCAUCA
B7: chr8:104075188:104075189:+_ENSG00000155097_ENST00000518738|hu_hu|motif|central (ssRNA)
RNA: GGGAGUUCUACAGUCCGACGAUCCUUCCUAAACAAGGUGACAUUACACAGGUAACUGUCUUGGUCCUCUGAAAGAACAUUGCGGGACCUUGGAACUACCAUUUCGGCUAGUGUUUCAUACUGCUUAAUCCAGUCGUUGUGGUUCAACAGAGGAUUGAGCAUCA
B8: chr8:122087627:122087628:-_ENSMUSG00000034189_ENSMUST00000036049|mus_hu|FALSE|FALSE (ssRNA)
RNA: GGGAGUUCUACAGUCCGACGAUCUAGUUACAAAAUAAUACUUUUCAGUAGUCUUUCUUGAUGCACAUUUAAAAACCAGCACAACUCCUCUAGUGAAAUGGUCAAUUUCCCUUAAAAAACAACAUCUGAAAUUAUAAGACCUGACAACAGAGGAUUGAGCAUCA
B9: chr3:132387698:132387699:+_ENSG00000081307_ENST00000264991|hu_hu|FALSE|FALSE (ssRNA)
RNA: GGGAGUUCUACAGUCCGACGAUCUUGAACUUUACUUAAUCCUGCUUGAUGAGGUUGGAAGAAAAGUCUAUUCAUAUUGGCUAGUUCCACCUUGUCAUAAUCAAAGAGUAGCAACUUACCAAUGCCACAUCUUGUCAGCAUUUCCAACAGAGGAUUGAGCAUCA
B10: chr6:40197388:40197389:+_ENSMUSG00000057716_ENSMUST00000061740|mus_mus|mus_mus_mus_hu_False|18_58 (ssRNA)
RNA: GGGAGUUCUACAGUCCGACGAUCGAGACACUGGGGUGGAUUUAUUCCACCUCUGUUUGGGUGCUAGCCACUAAGACAGCUAUUUUGGGAUUCAUGGCCUUGAAUAUCAAGAGGGAAGGGACGAGAAUGGAAAGAGUCAAGAGUCAACAGAGGAUUGAGCAUCA
B11: chr11:98549071:98549072:+_ENSMUSG00000017221_ENSMUST00000017365|mus_hu|FALSE|FALSE (ssRNA)
RNA: GGGAGUUCUACAGUCCGACGAUCAUCCAGCUUGUCCAGGAACUCAUAGACCCGGGCGUGAUAAUAGUAACACUUUGCGGCUACAAGGUCUAGGGCCCGGCGGUUCUGAGUACUGAUCUUCUGCAUCAGAUCAUCAGAGAUCUUCAACAGAGGAUUGAGCAUCA
B12: chr15:103023242:103023243:-_ENSMUSG00000009575_ENSMUST00000118152|mus_mus|motif|central (ssRNA)
RNA: GGGAGUUCUACAGUCCGACGAUCAACUAGCAGCAUUGAUGAGGGGUUAAGGGAUUGGGGACAGAAACUCACCAAGGUCACGGAGUACUUCCAAACUUGGAAGUAGCUCAGUGAGGGCUAAAAAAACUUCGACUGAAGGUAUCCCAACAGAGGAUUGAGCAUCA
B13: chr7:99968543:99968544:+_ENSMUSG00000030643_ENSMUST00000032879|mus_mus|FALSE|FALSE (ssRNA)
RNA: GGGAGUUCUACAGUCCGACGAUCAAAGACCCUGAGUGAAUCUUCGGACUAGGCACGUCUUUCCCACUCCAGCGUUGCCAAUUAAAACAAUUUUGAACAGGAAAUCAUAAUCUUCCAUACUCAUUUACACAGCUGGUUUGGGAUCAACAGAGGAUUGAGCAUCA
B14: chr4:56883625:56883626:-_ENSMUSG00000055296_ENSMUST00000068792|mus_mus|FALSE|FALSE (ssRNA)
RNA: GGGAGUUCUACAGUCCGACGAUCUAUAGGCGUGCGCCACCACGCCCGGGUUUAAAAUGUGUAGACCAGGCUGGCCUCGAACUCGCGAUCCUCCUGCUUCUGCCUCCUUCAGCAAAUCCUACUGGCGUGCGCCACCACAACCAGCAACAGAGGAUUGAGCAUCA
B15: 24016654_24036560_782_3pUTR_ENSMUSG00000024277_ENSMUST00000025127|mouse|control|control (ssRNA)
RNA: GGGAGUUCUACAGUCCGACGAUCCGUUUCUAAAUCUUUGUCAGAUCUGGAUGCAGAGCCACUGGAUGAAGCCCUUUUGGCAGACGAGGGGCGAGAAGGUGUGGAUCCUGGCUUAGAUGCAGGACUUGACUUAGCCGCGCCUGCCAACAGAGGAUUGAGCAUCA
B16: chr11:77340908:77340909:-_ENSG00000074201_ENST00000525064|hu_mus|FALSE|FALSE (ssRNA)
RNA: GGGAGUUCUACAGUCCGACGAUCGUUUGGAUCCCUGGACACCGCAUGUAAACUAAUGGUGGGGUAUUCCAGUGAGAAUCCUAAUCCCGAACCAUCUAACCAGGACAGGCGGCUCUCCGCGAUGUAAAGCGUGCCGGUGCCGAGCAACAGAGGAUUGAGCAUCA
B17: chr11:115359427:115359428:-_ENSMUSG00000020737_ENSMUST00000021083|mus_hu|motif|central (ssRNA)
RNA: GGGAGUUCUACAGUCCGACGAUCUGCAGUUCACAAGCAUGGAGGAAACAGACAGAACGACAGCGUUCAGGACAGUCAGAGCGGACCCAAGACGAGGCUGGACUUGCCGCCAGGGGGAUUUCUUCUGGAUGGCACUGGGGCCGGCAACAGAGGAUUGAGCAUCA
B18: chr11:63961690:63961691:+_ENSG00000168439_ENST00000305218|hu_mus|FALSE|FALSE (ssRNA)
RNA: GGGAGUUCUACAGUCCGACGAUCUUCAUGUUUUAAACCUUCUUCAUAGGUUCGUUUGGCUUCCUCAAACCGGUUUAGGAAUUCAAGGGCUGCUGCUUUUCUUGAAUAACCCUUGCCCCAGUCAGGCUUCAGGUCAACAGUCUUCAACAGAGGAUUGAGCAUCA
B19: chr13:42873775:42873776:+_ENSG00000023516_ENST00000025301|hu_hu|FALSE|FALSE (ssRNA)
RNA: GGGAGUUCUACAGUCCGACGAUCAGAAGACGAAAAAAAUGUUUUCUGUAAAUCACUAUCUUUAUCUGAAGCAUUAGAUGACCUAUAGAAACUCCUUUGGGUCCAAGGCUCUGAAAUUGAUGUUGUGACUGAAGUUUUCACAGACAACAGAGGAUUGAGCAUCA
B20: chr9:100389865:100389866:-_ENSG00000136925_ENST00000341170|hu_mus|FALSE|FALSE (ssRNA)
RNA: GGGAGUUCUACAGUCCGACGAUCUAUCAGUGGGACAGGUUCCUUGCAGACAAGUAUCUUCCGCAAACCCUAGGCCUUUCCUGGGUCUCCCUUCACCAACUUGGCGCUGCUCCCCGCCCUCGAGCCCACGCCCCCCGGCGCGCGCAACAGAGGAUUGAGCAUCA
B21: chr9:74904954:74904955:+_ENSMUSG00000007656_ENSMUST00000169492|mus_mus|FALSE|FALSE (ssRNA)
RNA: GGGAGUUCUACAGUCCGACGAUCUCAAAAGGAAGAUACAGAAGAAAUCAAUACAACAGAGGUCCUGUUAAAUAAGAGUAACAUACAAAGCUGUAAUCAUGAGAAAGUAAAGAAAGCCAGAGCAUUAAAGCUGUAAAACUUGCUCAACAGAGGAUUGAGCAUCA
B22: chr14:73742652:73742653:-_ENSG00000133961_ENST00000557597|hu_hu|FALSE|FALSE (ssRNA)
RNA: GGGAGUUCUACAGUCCGACGAUCCCCCUUUACCUUUGGCAAGAUUACUUACAACUCAUACAACUUCUUAAUAUCUGAGAACUAUUUAAAAUAUUCUAAAUGCAUAAAAAUAAAGAUUUUGGCUUUUGAUAUAUAUAAUAUUUACAACAGAGGAUUGAGCAUCA

The target of this assay is T1, UNK ZnF1-3. Description: nsRBNS (natural sequence RNA bind-n-seq); RBNS binding buffer (assumed for nsRBNS): 25 mM Tris pH 7.5, 150 mM KCl, 3 mM MgCl2, 0.01% Triton X-100, 500 ug/ml BSA, 20 U/ml SUPERase-In, 4 C; UNK is unkempt and MSI1 is Musashi-1; names of the RNAs are library labels; protein concentration not given here; high values mean tight binding.
In turn, B1 yielded a binding signal of 1.12 enrichment R.

As for B2, the binding signal is 0.878 enrichment R.

B3 displayed a binding signal of 2.21 enrichment R.

With B4, the binding signal is 1.76 enrichment R.

On to B5, for which the binding signal was determined as 0.642 enrichment R.

B6 came in with a binding signal of 0.573 enrichment R.

Turning to B7, the binding signal stood at 0.508 enrichment R.

As for B8, the binding signal was determined as 1.2 enrichment R.

In turn, B9 registered a binding signal of 0.799 enrichment R.

The molecule B10 had a binding signal of 1.36 enrichment R.

B11 registered a binding signal of 0.693 enrichment R.

B12 registered a binding signal of 1.29 enrichment R.

Turning to B13, the binding signal amounted to 1.1 enrichment R.

Consider B14, for which the binding signal is 0.972 enrichment R.

In turn, B15 displayed a binding signal of 0.536 enrichment R.

For B16, the binding signal was determined as 0.705 enrichment R.

In turn, B17 yielded a binding signal of 1.45 enrichment R.

With B18, the binding signal amounted to 0.607 enrichment R.

In the case of B19, the binding signal turned out to be 0.809 enrichment R.

The molecule B20 showed a binding signal of 1.19 enrichment R.

For B21, the binding signal turned out to be 2.34 enrichment R.

For the molecule B22, the binding signal amounted to 1.07 enrichment R.
